Results: PubChem BioAssay AID1159580 (chemical genetic matrix, 2015)
Several values for one entry are separate records, joined by “and”; a condition that tells them apart may be missing. Identical values can stand only once. The whole screen tested about 5,500 compounds, of which about 2,000 (36%) were called active. About 18% were inconclusive and are not listed. Rule as the data show it: active = normalized growth mostly below about 0.91 (no sharp cut-off); inconclusive = no clear call, values can overlap the other calls; inactive = mostly above about 0.92. The list shows a part of the results. A structure can be active in one record and inactive in another.

Test: chemical genetic growth profiling, strain panel (AID 1159580);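 also: tested at 20 µM; growth read once vehicle control cultures reached saturation at 30 °C; 1 = growth at the plate median or of vehicle wells; lower values mean less growth of the strain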
Conditions: growth OD

Measured: normalized growth

Oc1ccc(O)cc1
inactive: S. cerevisiae deletion strains, locus YAL040C, strain CLN3, stronger effect = lower value 1.1 | S. cerevisiae deletion strains, locus YBR229C, strain ROT2, stronger effect = lower value 1.02 | S. cerevisiae deletion strains, locus YCL029C, strain bik1, stronger effect = lower value 1.04 | S. cerevisiae deletion strains, locus YCL061C, strain MRC1 (second series), stronger effect = lower value 0.978 | S. cerevisiae deletion strains, locus YDL035C, strain GPR1, stronger effect = lower value 0.9 | S. cerevisiae deletion strains, locus YDL074C, strain BRE1, stronger effect = lower value 0.96 | S. cerevisiae deletion strains, locus YDL101C, strain DUN1, stronger effect = lower value 1.02 | S. cerevisiae deletion strains, locus YDL134C, strain PPH21, stronger effect = lower value 0.987 | S. cerevisiae deletion strains, locus YDL185W, strain tfp1, stronger effect = lower value 1.01 | S. cerevisiae deletion strains, locus YDL192W, strain arf1, stronger effect = lower value 1.02 | S. cerevisiae deletion strains, locus YDR101C, strain arx1, stronger effect = lower value 1.03 | S. cerevisiae deletion strains, locus YDR150W, strain NUM1, stronger effect = lower value 1.01 and 0.953 | S. cerevisiae deletion strains, locus YDR162C, strain NBP2, stronger effect = lower value 0.987 | S. cerevisiae deletion strains, locus YDR318W, strain mcm21, stronger effect = lower value 1 | S. cerevisiae deletion strains, locus YDR363W, strain ESC2, stronger effect = lower value 0.997 | S. cerevisiae deletion strains, locus YDR388W, stronger effect = lower value 0.999 | S. cerevisiae deletion strains, locus YDR502C, strain sam2, stronger effect = lower value 1.02 | S. cerevisiae deletion strains, locus YEL061C, strain CIN8, stronger effect = lower value 1.02 | S. cerevisiae deletion strains, locus YER002W, strain NOP16, stronger effect = lower value 1 | S. cerevisiae deletion strains, locus YER110C, stronger effect = lower value 1.04 | S. cerevisiae deletion strains, locus YER155C, strain BEM2, stronger effect = lower value 1.02 | S. cerevisiae deletion strains, locus YER167W, strain BCK2, stronger effect = lower value 0.926 | S. cerevisiae deletion strains, locus YGL078C, strain dbp3, stronger effect = lower value 1.03 | S. cerevisiae deletion strains, locus YGL086W, strain mad1, stronger effect = lower value 0.985 | S. cerevisiae deletion strains, locus YGL248W, strain PDE1, stronger effect = lower value 0.975 | S. cerevisiae deletion strains, locus YGR078C, strain PAC10, stronger effect = lower value 0.858 and 1.01 | S. cerevisiae deletion strains, locus YGR135W, strain pre9, stronger effect = lower value 0.964 | S. cerevisiae deletion strains, locus YHR030C, strain SLT2, stronger effect = lower value 1 and 1.03 | S. cerevisiae deletion strains, locus YHR079C, strain IRE1 (second series), stronger effect = lower value 1 | S. cerevisiae deletion strains, locus YHR079C, strain IRE1, stronger effect = lower value 1.05 | S. cerevisiae deletion strains, locus YHR094C, strain hxt1, stronger effect = lower value 1.01 | S. cerevisiae deletion strains, locus YHR129C, strain ARP1, stronger effect = lower value 1.01 | S. cerevisiae deletion strains, locus YHR200W, strain rpn10, stronger effect = lower value 1 | S. cerevisiae deletion strains, locus YIL066C, strain RNR3, stronger effect = lower value 0.993 | S. cerevisiae deletion strains, locus YIL073C, strain SPO22, stronger effect = lower value 0.82 | S. cerevisiae deletion strains, locus YIL125W, strain kgd1, stronger effect = lower value 1.03 | S. cerevisiae deletion strains, locus YIR030C, strain dcg1, stronger effect = lower value 1.06 | S. cerevisiae deletion strains, locus YJL095W, strain BCK1, stronger effect = lower value 0.968 and 1.01 | S. cerevisiae deletion strains, locus YJL134W, strain LCB3, stronger effect = lower value 1.02 | S. cerevisiae deletion strains, locus YJL168C, strain set2, stronger effect = lower value 1.02 | S. cerevisiae deletion strains, locus YJL187C, strain SWE1 (second series), stronger effect = lower value 1.01 | S. cerevisiae deletion strains, locus YJR043C, strain POL32, stronger effect = lower value 0.86 | S. cerevisiae deletion strains, locus YJR066W, strain TOR1, stronger effect = lower value 1.02 | S. cerevisiae deletion strains, locus YJR075W, strain HOC1, stronger effect = lower value 0.951 | S. cerevisiae deletion strains, locus YKL009W, strain mrt4, stronger effect = lower value 1.03 | S. cerevisiae deletion strains, locus YKL068W, stronger effect = lower value 1.01 | S. cerevisiae deletion strains, locus YKL085W, strain MDH1 (second series), stronger effect = lower value 1.02 | S. cerevisiae deletion strains, locus YKL085W, strain MDH1, stronger effect = lower value 1.02 | S. cerevisiae deletion strains, locus YKL190W, strain CNB1, stronger effect = lower value 1 | S. cerevisiae deletion strains, locus YKR001C, strain vps1, stronger effect = lower value 0.927 | S. cerevisiae deletion strains, locus YLR039C, strain RIC1, stronger effect = lower value 0.904 | S. cerevisiae deletion strains, locus YLR058C, strain SHM2, stronger effect = lower value 1.01 | S. cerevisiae deletion strains, locus YLR102C, strain apc9, stronger effect = lower value 1.03 | S. cerevisiae deletion strains, locus YLR113W, strain HOG1, stronger effect = lower value 1.04 | S. cerevisiae deletion strains, locus YLR262C, strain YPT6, stronger effect = lower value 0.843 | S. cerevisiae deletion strains, locus YLR268W, strain sec22, stronger effect = lower value 0.98 | S. cerevisiae deletion strains, locus YLR330W, strain CHS5, stronger effect = lower value 1.01 | S. cerevisiae deletion strains, locus YLR342W, strain FKS1 (second series), stronger effect = lower value 0.801 | S. cerevisiae deletion strains, locus YLR371W, strain rom2, stronger effect = lower value 1.03 | S. cerevisiae deletion strains, locus YLR418C, strain cdc73, stronger effect = lower value 0.845 | S. cerevisiae deletion strains, locus YML016C, strain PPZ1, stronger effect = lower value 1.01 | S. cerevisiae deletion strains, locus YML032C, strain rad52, stronger effect = lower value 0.937 | S. cerevisiae deletion strains, locus YML124C, strain tub3, stronger effect = lower value 1.03 | S. cerevisiae deletion strains, locus YMR078C, strain ctf18, stronger effect = lower value 1.04 | S. cerevisiae deletion strains, locus YMR223W, strain ubp8, stronger effect = lower value 0.996 | S. cerevisiae deletion strains, locus YMR263W, strain SAP30, stronger effect = lower value 0.989 | S. cerevisiae deletion strains, locus YMR307W, strain GAS1, stronger effect = lower value 0.716 and 0.967 | S. cerevisiae deletion strains, locus YNL067W, strain RPL9B, stronger effect = lower value 0.933 | S. cerevisiae deletion strains, locus YNL128W, strain TEP1, stronger effect = lower value 1.02 | S. cerevisiae deletion strains, locus YNL153C, strain GIM3, stronger effect = lower value 0.995 | S. cerevisiae deletion strains, locus YNL175C, strain NOP13, stronger effect = lower value 1 | S. cerevisiae deletion strains, locus YNL183C, strain NPR1, stronger effect = lower value 1.03 | S. cerevisiae deletion strains, locus YNL197C, strain WHI3, stronger effect = lower value 1.01 | S. cerevisiae deletion strains, locus YNL224C, strain SQS1, stronger effect = lower value 1.02 | S. cerevisiae deletion strains, locus YNL233W, strain BNI4, stronger effect = lower value 0.985 | S. cerevisiae deletion strains, locus YNL250W, strain rad50, stronger effect = lower value 1.03 | S. cerevisiae deletion strains, locus YNL271C, strain bni1, stronger effect = lower value 1.05 | S. cerevisiae deletion strains, locus YNL298W, strain CLA4, stronger effect = lower value 1.04 | S. cerevisiae deletion strains, locus YNL322C, strain KRE1, stronger effect = lower value 1.02 | S. cerevisiae deletion strains, locus YNR052C, strain pop2, stronger effect = lower value 1.04 | S. cerevisiae deletion strains, locus YOL006C, strain TOP1, stronger effect = lower value 0.636 | S. cerevisiae deletion strains, locus YOL012C, strain htz1 0.667 | S. cerevisiae deletion strains, locus YOL147C, strain pex11, stronger effect = lower value 1.03 | S. cerevisiae deletion strains, locus YOR061W, strain CKA2, stronger effect = lower value 1.01 | S. cerevisiae deletion strains, locus YOR069W, strain VPS5, stronger effect = lower value 1.01 | S. cerevisiae deletion strains, locus YOR083W, strain WHI5 (second series), stronger effect = lower value 0.893 | S. cerevisiae deletion strains, locus YOR136W, strain idh2, stronger effect = lower value 1.03 | S. cerevisiae deletion strains, locus YOR144C, strain elg1, stronger effect = lower value 1.02 | S. cerevisiae deletion strains, locus YOR184W, strain ser1, stronger effect = lower value 0.979 | S. cerevisiae deletion strains, locus YOR231W, strain MKK1, stronger effect = lower value 1.06 | S. cerevisiae deletion strains, locus YOR316C, strain cot1, stronger effect = lower value 1.03 | S. cerevisiae deletion strains, locus YPL055C, strain LGE1, stronger effect = lower value 0.851 | S. cerevisiae deletion strains, locus YPL241C, strain CIN2, stronger effect = lower value 1.01 and 1 | S. cerevisiae deletion strains, locus YPL256C, strain CLN2, stronger effect = lower value 1.08 | S. cerevisiae deletion strains, locus YPR119W, strain clb2, stronger effect = lower value 1.04 | S. cerevisiae deletion strains, locus YPR141C, strain kar3, stronger effect = lower value 1.03 | S. cerevisiae deletion strains, locus YPR163C, strain tif3, stronger effect = lower value 1 | S. cerevisiae deletion strains, locus YPR167C, strain met16, stronger effect = lower value 1.02 | S. cerevisiae deletion strains, strain wtn01, stronger effect = lower value 0.999 | S. cerevisiae strains, strain wild type, stronger effect = lower value 1.01
0.989 (inactive) and 0.9 (active): S. cerevisiae deletion strains, locus YAL013W, strain DEP1, stronger effect = lower value
active: S. cerevisiae deletion strains, locus YBR021W, strain FUR4, stronger effect = lower value 0.688 | S. cerevisiae deletion strains, locus YGR229C, strain SMI1, stronger effect = lower value 0.637 | S. cerevisiae deletion strains, locus YGR252W, strain gcn5, stronger effect = lower value 0.765 | S. cerevisiae deletion strains, locus YNL307C, strain MCK1, stronger effect = lower value 0.794
